RORgamma inh: blocks mouse ROR gamma transcriptional activity | Drosophila S2 Gal4-RORgamma UAS-luciferase reporter, 20 h | hit rate 5.4% among 310,000 | AID 2551 | Potency, µM (titrated, usually from 53.6 µM), inactives show top-dose activity change, negative = inhibition, most hits filed as inhibitors; note: nearly all actives have a fitted effect of over 60% in size
Target sequence (P51450 whole entry, looked up, the tested form may be a part): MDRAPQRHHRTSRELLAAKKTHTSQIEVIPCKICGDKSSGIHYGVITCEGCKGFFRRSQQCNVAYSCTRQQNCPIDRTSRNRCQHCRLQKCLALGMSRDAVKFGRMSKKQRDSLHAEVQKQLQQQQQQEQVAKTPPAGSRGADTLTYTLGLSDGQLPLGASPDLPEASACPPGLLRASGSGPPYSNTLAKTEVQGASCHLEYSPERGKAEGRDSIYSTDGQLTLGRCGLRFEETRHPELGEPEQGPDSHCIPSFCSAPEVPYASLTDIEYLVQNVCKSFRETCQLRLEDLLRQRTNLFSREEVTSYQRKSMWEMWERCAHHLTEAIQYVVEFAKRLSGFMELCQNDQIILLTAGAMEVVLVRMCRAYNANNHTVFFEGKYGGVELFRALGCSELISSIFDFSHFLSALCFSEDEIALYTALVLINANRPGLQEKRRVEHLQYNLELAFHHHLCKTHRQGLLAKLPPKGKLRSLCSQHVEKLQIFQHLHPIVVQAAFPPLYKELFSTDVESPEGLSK
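Schneider cells (Drosophila), stable Gal4 DBD–ROR gamma + UAS-luc; 1 hr cmpd preincubation; Cu2+ induction 700 uM final; 20 hr ambient; luminescence.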
VP16 counter: Gal4-VP16 reporter inhibition counter-screen; Potency, µM (doses to about 53.6 µM), inactives show top-dose activity, negative = inhibition, actives largely listed as inhibitors; hit rate 3.5% among 310,000; Drosophila S2 Gal4-VP16 UAS-luciferase, luminescence, 20 h;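 note: Gal4-VP16 expression switched on by copper sulfate through the metallothionein promoter; nearly all actives have a fitted effect of over 50% in size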
TDP1 cell noCPT: qHTS for Inhibitors of human tyrosyl-DNA phosphodiesterase 1 (TDP1): qHTS in cells in absence of CPT | DT40 Tdp1-/- hTDP1 cells, no CPT, ATP luminescence, 48 h | Potency, µM (top dose mostly 46.2 µM), for inactives: top-dose activity change, negative = growth inhibition, most hits filed as inhibitors | hit rate 15% among 420,000; note: nearly all actives have a fitted effect of over 55% in size
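A cellular qHTS used chicken DT40 cells lacking endogenous Tdp1 but carrying stably transfected human TDP1. Compounds were applied without camptothecin, and cell growth kinetics were judged by ATP-dependent luminescence after ≥48 hr.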
TDP1 cell CPT: growth inhibition of DT40 Tdp1-/-;hTDP1 cells with camptothecin (screen for TDP1 inhibitors); chicken DT40 Tdp1-/-;hTDP1 cells + 20 nM CPT, ATP luminescence, 48 h; Potency, µM (top dose mostly 46.2 µM), without a hit: top-dose activity change, negative = growth inhibition, hits mostly inhibitors; hit rate 12% among 420,000; AID 686979; note: nearly all actives have a fitted effect of over 55% in size
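Chicken DT40 Tdp1-/- cells complemented with human TDP1, 400 cells/well, exposed to compounds plus 20 nM camptothecin for at least 48 h at 37 C; viability read as ATP content by CellTiter-Glo luminescence.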
TDP1 block: blocks human tyrosyl-DNA phosphodiesterase 1. AID 485290. Q9NUW8. Potency, µM (top dose mostly 130 µM), for inactives: at the top dose activity change, negative = inhibition, actives largely listed as inhibitors. hit rate 0.28% among 350,000. recombinant TDP1, AlphaScreen DNA substrate cleavage; note: nearly all actives have a fitted effect of over 40% in size
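Recombinant E. coli-expressed Tdp1 (1 nM) preincubated with compound 15 min at RT, then 5'-biotin/3'-phosphotyrosine-FITC DNA substrate (15 nM) added for 5 min. AlphaScreen beads (10 ug/ml) added, 10 min RT; tyrosine-FITC cleavage read as signal loss.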
Active calls of the source: *; ? = inconclusive; . = no result shown; [ ] = dose if it differs, or a comment. This is a sample that favours compounds with a hit; in the whole collection about 19% have one here. Calls come from the whole dose curve; as a rule, active = well fitted curve in the direction sought with a large enough effect; inconclusive = small, poorly fitted or top-dose-only effect, or another doubt; inactive = no such curve, though single readings can be large; an effect the other way counts as inactive or inconclusive. % is set by controls: 0 for no effect and ±100 for the full control effect; potency is the fitted concentration of half-maximal effect.

SMILES	RORgamma inh	VP16 counter	TDP1 cell noCPT	TDP1 cell CPT	TDP1 block
COc1ccc(OC)c(C(Nc2ccccc2)P(=O)(OC(C)C)OC(C)C)c1 (centres undefined)	9%	-4%	16µM*	?	1%
Cc1nc2c(c(=O)[nH]1)C(c1ccc([N+](=O)[O-])cc1)c1c(c3ccccc3oc1=O)O2 (centres undefined)	10%	2%	?	-26%	.
C[C@@H]1COc2cc(N3CCN(C)CC3)ccc2S(=O)(=O)N1	.	.	-3%	8%	.
Cc1cccnc1-n1c(-c2ccccc2)nc2ccccc2c1=O	2%	1%	13µM*	13µM*	2%
COc1cccc(NP(=O)(Oc2ccccc2Cl)Oc2ccccc2Cl)c1	130%	-21%	18µM*	?	-8%
CCOc1ccc(C(=O)N2CCC(c3noc(-c4ccc(S(=O)(=O)N5CCCC5)cc4)n3)CC2)cc1	.	.	16µM*	?	5%
O=C(c1ccccc1F)c1cn(CC(=O)N2CCCC2)c2ccccc12	52%	6%	16µM*	?	7%
CC(=O)Nc1ccc(OC(=O)N(C)C)cc1	5%	-6%	-2%	-13%	2%
Clc1ccc(N2CC3CCC(C2)N3)nn1	.	.	.	.	3%[56.1 µM]
Cc1ccc(-n2c(-c3cccs3)nc3ccccc3c2=O)cc1	22%	-12%	12µM*	9.2µM*	5%
CC(C)COP(=O)(OCC(C)C)C(Nc1ccccc1)c1ccccc1 (centres undefined)	1%	-6%	?	?	1%
C=CCc1ccc(OCCn2nnc3ccccc32)c(OC)c1	?	?	8.2µM*	10µM*	.
N#Cc1ccc(C(=O)N2CCN(c3nc4ccc(F)cc4s3)CC2)cc1	.	.	2.3µM*	2.3µM*	0%
COC(=O)C1=C(c2ccc(OC(F)(F)F)cc2)C[C@@H]2CC[C@H]1N2C(=O)NC1CC1	.	.	15µM*	21µM*	0%
N=C(N)c1c(O)n(C2CCCCC2)c(=O)n(C2CCCCC2)c1=O	?	-2%[0.365 µM]	?	?	0%
COc1cc(-n2c(=S)[nH]c3ccccc3c2=O)c(Cl)cc1Cl	2.8µM*	5.6µM*	26µM*	?	7%
CCCN1CCC[C@@H]2Cc3[nH]ncc3C[C@H]21	-4%	-17%	-5%	-3%	11%
NS(=O)(=O)c1cccc(N2CCNCC2)c1	-2%	-7%	-17%	30%	3%
CC(=O)O[C@H]1C[C@H](O[C@H]2[C@@H](O)C[C@H](O[C@H]3[C@@H](O)C[C@H](OC4CC[C@@]5(C)C(CC[C@@H]6[C@@H]5CC[C@]5(C)[C@@H](C7=CC(=O)OC7)[C@@H](O)C[C@]65O)C4)O[C@@H]3C)O[C@@H]2C)O[C@H](C)[C@H]1O[C@@H]1O[C@H](CO)[C@@H](O)[C@H](O)[C@H]1O (some centres undefined)	.	.	2.4µM*	3.3µM*	.
COC(=O)C[C@]1(C(=O)OC)CN(C#N)N(c2ccc(Cl)cc2)C12c1ccccc1-c1ccccc12	5.6µM*	3.2µM*	0.92µM*	1µM*	.
CCSC1=NN1c1cc(C)nc(N)n1	6%	-26%	1%	-20%	.
CCOC(=O)C(O)(c1ccc(NC(=O)NC)cc1)C(F)(F)F (centres undefined)	13%	0%	-6%	-10%	.
O=P(Nc1cccnc1)(Oc1ccccc1)Oc1ccccc1	36%	-3%	-11%	21%	-3%
COCCCn1c(N)c(C(=O)NCc2ccco2)c2nc3ccccc3nc21	17%	-8%	?	?	.
CC(C)CCN(N=O)[C@@H](Cc1ccccc1)CN(N=O)[C@@H](Cc1ccccc1)CN(C)N=O	15%	7%	?	?	5%
SMILES	RORgamma inh	VP16 counter	TDP1 cell noCPT	TDP1 cell CPT	TDP1 block
C[N+]1(C)[C@@H]2CC[C@H]1CC(OC(=O)c1c[nH]c3ccccc13)C2 (some centres undefined)	.	.	-4%	7%	.
O=c1[nH]c(=S)[nH]c(O)c1N=Nc1ccc2c(c1)OCCO2	-27%	?	26µM*	15µM*	-5%
Nc1nccc(-c2c(-c3ccc(F)cc3)ncn2C2CCNCC2)n1	-44%	-12%	.	.	5%
Clc1cccc(N2Cc3cc(N4CCOCC4)ccc3-n3nncc3C2)c1	.	.	?	18µM*	.
CCOC(=O)c1ccc(NC(=O)CSc2nc3c(cc2C#N)N2CCC3CC2)cc1	.	.	.	.	1%
CC(C)CCNC(=O)c1c(N)n(CC2CCCO2)c2nc3ccccc3nc12 (centres undefined)	14%	0%	29µM*	26µM*	-2%
Cc1ccccc1O	22%	0%	1%	14%	0%
COc1cc2c(cc1OC)[C@@H]1C(=O)c3ccc(OC)c(CC=C(C)C)c3OC1CO2 (some centres undefined)	7.9µM*	1.4µM*	1.6µM*	2.9µM*	16%[56.1 µM]
c1cnc(N2CCCC3(CCNCC3)C2)nc1	30%	9%	-24%	-2%	.
COc1cc(OC)c(NS(=O)(=O)c2cc(-c3cnc(C4CC4)o3)ccc2C)cc1Cl	.	.	6.5µM*	13µM*	9%
C=C(C)[C@H]1C2C(=O)O[C@H]1[C@H]1OC(=O)[C@@]34O[C@@H]3C[C@]2(O)[C@@]14C	24%	2%	-1%	-2%	5%
CCCCC[C@H]1CCCCC[C@@H](O)C[C@@H](O)[C@@H](O)/C=C/C(=O)O1	.	.	9.2µM*	10µM*	.
O=C1NC(=O)C(=Cc2cccs2)C(=O)N1	.	.	16µM*	18µM*	.
COc1ccccc1-c1nn2c(=O)cc(CN3CCN(C(=O)COc4ccccc4Cl)CC3)nc2s1	.	.	21µM*	?	3%
CCCCCc1cc(O)c2c(c1)OC(C)(C)[C@@H]1CCC(C(=O)O)=C[C@H]21	29%	?	.	.	8%
CC(C)n1c(N2CCN(S(=O)(=O)c3cccc([N+](=O)[O-])c3)CC2)nc2ccccc21	?	0%	12µM*	?	.
CC(=O)N1CCN(CCN=Cc2c(O)n(-c3ccc(C)cc3)c(=S)[nH]c2=O)CC1	5%	-10%	-10%	19%	.
C=CCn1c(O)c(C(CC)=NCCN2CCN(C(=S)NC)CC2)c(=O)[nH]c1=O	8%	-4%	-1%	-5%	2%
Cc1cccc(NC(=O)c2ccc(F)c(S(=O)(=O)N3CCN(c4ccc(F)cc4)CC3)c2)c1	.	.	16µM*	?	0%
COc1ccccc1Cc1c(-c2ccc(F)cc2)nc2cc(C)c(Br)c(C)n12	.	.	23µM*	?	.
Cc1cc(N(CCCl)CCCl)ccc1C=Cc1ccncn1	.	.	4.6µM*	2.6µM*	.

Source: PubChem BioAssay
